HCV inh: HCV inhibition | Huh7.5.1 HCVcc-Cre infection, luciferase reporter, 44 h | Potency, µM (top dose mostly 41.8 µM), inactives show top-dose activity change, negative = inhibition, hits mostly inhibitors | hit rate 3.4% among 340,000 | AID 651820
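Antiviral activity was scored by luciferase reporter output from cells infected with HCVcc-Cre (~0.5 moi) in presence of compound, 44 h infection period, cells seeded 1,000/well 4 h prior.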
Pf growth 48h: P. falciparum growth inhibition at 48 hours (one generation); P. falciparum luciferase growth in erythrocytes, 48 h; Potency, µM (doses to about 28.7 µM), for the others: at the top dose activity change, negative = inhibition, actives largely listed as inhibitors; hit rate 5.9% among 310,000; AID 504832
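Luciferase-expressing P. falciparum in infected erythrocytes (2% hematocrit, 0.1% parasitemia final) in RPMI 1640/0.5% Albumax were exposed to compound for 48 hours at 37 C, 5% CO2; growth read as luminescence.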
Pf growth 96h: P. falciparum growth inhibition at 96 hour, primary screen for plastid delayed-death inhibitors. P. falciparum luciferase reporter growth, 96 h. hit rate 6.9% among 320,000. AID 504834. Potency, µM (top dose mostly 28.7 µM), inactives show top-dose activity change, negative = inhibition, hits mostly inhibitors
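Luminescence readout: decreased luciferase signal marks inhibited growth of reporter-expressing P. falciparum in infected red cells (2% hematocrit, 0.05% parasitemia final), exposed to compound two generations (96 h, 37 C, 5% CO2).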
AMA1 RON2 block: disrupts binding of P. falciparum AMA1 to RON2; hit rate 0.2% among 360,000; Potency, µM (top dose mostly 58.2 µM), inactives show top-dose activity change, negative = inhibition, usual class: inhibitors; AID 720542; AlphaScreen AMA1-biotinylated RON2 peptide binding;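 note: 0% = vehicle wells and -100% = peptide control; nearly all actives have a fitted effect of over 45% in size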
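AMA1 (3D7) with his tag at 25 nM final met compounds first, then biotinylated RON2 peptide at 25 nM; detection used donor plus acceptor beads, 10 µg/mL apiece, read by AlphaScreen after 30 min at room temperature.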
* marks the source's active call; other numbers are inactive results; ? = inconclusive; nt = not tested or not shown; [ ] = another dose, or the depositor's remark. Only some compounds are listed: those with a hit (about 11% of all), similar ones and a draw of the others. Calls come from the whole dose curve; as a rule, active = well fitted curve in the direction sought with a large enough effect; inconclusive = small, poorly fitted or top-dose-only effect, or another doubt; inactive = no such curve, though single readings can be large; an effect the other way counts as inactive or inconclusive. Unless noted, % is set by controls: 0 for no effect and ±100 for the full control effect; potency is the fitted concentration of half-maximal effect.

SMILES | HCV inh | Pf growth 48h | Pf growth 96h | AMA1 RON2 block
Cc1ccc(C)c(N2CCN(C(=O)C3CCCN(c4ncnc5c4nc4n5CCCCC4)C3)CC2)c1 (stereo unspecified) | -16% | 9.3µM* | ? | -12%
O=[N+]([O-])c1ccc(O)c(/C=N/Nc2ncnc3c2cnn3-c2ccccc2)c1 | 2.8µM* | 1.2µM* | 0.52µM* | 92%
CCc1ccc(N(C2C=CS(=O)(=O)C2)S(=O)(=O)c2ccccc2)cc1 (stereo unspecified) | 7% | ? | 0% | 8%
O=C(NC1CCCCC1)C(c1ccc(Cl)cc1)N(C(=O)c1cnccn1)c1ccc2c(c1)OCO2 (stereo unspecified) | 9% | 10µM* | -15% | 1%
Cc1nn(CC(=O)Nc2ccc(Cl)cc2Cl)c(=O)c2ccccc12 | 3% | -3% | -14% | 13%
Cc1occc1-c1nnc(SCC(=O)N2c3ccccc3CCc3ccccc32)n1C | -2% | 7.4µM* | nt | -10%
Cc1ccc(Cn2nnnc2CN2CCC(c3nc4ccc(Cl)cc4[nH]3)CC2)cc1 | ? | ? | ? | -24%
COc1cc(/C=N/Nc2nc3ccccc3[nH]2)cc(OC)c1O | -8% | 1.7µM* | 0.93µM* | 24%[11.6 µM]
O=C(c1cccc2ccccc12)C1CCCN(C(=O)c2ccc(N3CCOCC3)cc2)C1 (stereo unspecified) | ? | ? | -1% | -10%
O=C(NC1C2CCCC1CN(C1CC1)C2)c1ccc(Cl)cc1 (stereo unspecified) | ? | ? | ? | 5%
CCOc1cc(S(=O)(=O)n2cc(-c3ccc(F)cc3)c(N)n2)cc(OCC)c1OCC | 6.3µM* | 8.3µM* | nt | -4%
O=C(NC1C=CS(=O)(=O)C1)c1sc2ccccc2c1Cl (stereo unspecified) | ? | 8.3µM* | nt | 0%
CC(OC(=O)C1=COCCO1)C(=O)NC1CCCCC1 (stereo unspecified) | nt | nt | nt | 8%
CCOc1ccc(NC(=O)CSc2nc(=O)n(Cc3cccnc3)c3c2CCC3)cc1 | ? | ? | ? | -8%
Cc1ccc(NC(=S)N2CCCC(c3nc4ccc(C)cc4[nH]3)C2)c(C)c1 (stereo unspecified) | 10µM* | 34% | 4% | 5%
CC(C)OC(=O)C(C(=O)OC(C)C)=C1SC=CS1 | nt | -3% | -12% | nt
CC(Oc1ccc(F)cc1)C(=O)Nc1ccccc1N1CCCCC1 (stereo unspecified) | nt | ? | 12µM* | 6%
Cc1cccnc1CCNC(=O)c1ccc(OC2CCN(Cc3ccccn3)CC2)cc1 | -16% | 14% | -4% | 70%
CCCCn1c(N)c(N(C)C(=O)c2cc3c(s2)CCCCC3)c(=O)[nH]c1=O | 16% | ? | -27% | 7%
CCOc1ccccc1NC(=O)c1ccoc1C | 6.3µM* | -8% | nt | 14%
COc1ccccc1N1CCN(C(=O)c2cccc(N3C(=O)NC4CC3(C)Oc3ccccc34)c2)CC1 (stereo unspecified) | -21% | 12µM* | 1% | 7%
O=C(c1cccs1)N1CCc2ccccc2C1 | 2% | 13% | 22% | -9%
Cc1ccc(S(=O)(=O)N2CCN(S(=O)(=O)N3CCC(C)CC3)CC2)c(C)c1 | -8% | -4% | 13% | -17%
Cc1noc(C)c1-c1ccc(C(=O)Nc2cccc(C(F)(F)F)c2)c2occc12 | nt | nt | nt | -1%
COc1ccc(-c2cc(C(=O)NCC(c3ccccc3)N(C)C)c3ccccc3n2)cc1OC (stereo unspecified) | ? | 10µM* | 9.3µM* | -3%
SMILES | HCV inh | Pf growth 48h | Pf growth 96h | AMA1 RON2 block
O=S(=O)(CCN1C=CC(C(F)(F)F)=NCC1)c1ccc(Cl)cc1Cl | 3% | -15% | 8% | 42%
COc1cc(O)c(C(CC(=O)N2CCOCC2)c2cc(OC)c(OC)c(OC)c2)c(OC)c1 (stereo unspecified) | 12% | ? | 39% | -3%
COc1ccc(C)cc1-n1nnnc1SCC(=O)N1CCC(C(=O)Nc2nccs2)CC1 | -1% | -60% | 1.7µM* | -1%
CC1CCN(CCCNC(=O)c2n[nH]c(=O)c3ccccc23)CC1 | 1% | 21% | 12µM* | -15%
CCC1(C)CN=C(c2ccccc2)NC1 (stereo unspecified) | 9% | nt | nt | -22%
Cc1ccc[n+](CC(=O)Nc2cc(C(F)(F)F)ccc2N2CCOCC2)c1 | 2% | 2.1µM* | ? | 3%
O=C(Nc1cccc(NC(=O)c2ncn[nH]2)c1)c1cccc(Cl)c1 | -30% | 1% | ? | 19%
CC1CCC2(CC1)NC(=O)N(CC(=O)Nc1cccc(C#N)c1)C2=O (stereo unspecified) | 7% | 2% | 27% | 12%
COc1cc(-c2nnc(-c3cc(-c4ccccc4)nc4ccccc34)o2)cc(OC)c1OC | ? | nt | nt | 4%
COc1cccc(/C=N/Nc2ncnc3scc(-c4ccccc4)c23)c1O | ? | 2.9µM* | 2.3µM* | 23%
CCn1c(C)cc(/C=C2\NC(=O)N(Cc3ccc(Cl)cc3)C2=O)c1C | 13µM* | ? | ? | -2%
O=C(COC(=O)Cc1c[nH]c2ccccc12)Nc1cc(S(=O)(=O)N2CCOCC2)ccc1Cl | 5% | nt | nt | -10%
CNS(=O)(=O)c1ccc2nc(NC(=O)c3ccc(N4C(=O)CCC4=O)cc3)sc2c1 | -10% | ? | 3.7µM* | -3%
Cc1ccc(F)c(Oc2cc(NN3CCCCC3)c([N+](=O)[O-])cc2[N+](=O)[O-])c1 | -6% | ? | 12µM* | ?
CCc1cc2c(=O)c(-c3cnn(-c4ccccc4)c3)c(C(F)(F)F)oc2c(CN(C)C)c1O | 6% | 6.6µM* | nt | 7%
CC(C)(C)c1ccc(-c2nnc(SCC(=O)NC3CCS(=O)(=O)C3)n2N)cc1 (stereo unspecified) | 1% | 55% | 92% | 65%
O=C(N/N=C/c1ccc[nH]1)c1cccnc1 | 4% | 63% | 173% | 107%
Cc1ccc(C(=O)OCC(=O)Nc2ccccc2)cc1NC(=O)c1ccco1 | -9% | 20% | 31% | 47%
COc1ccc2cc(C(C)c3nc4ccccc4c(=O)n3N)ccc2c1 (stereo unspecified) | -6% | ? | 1.2µM* | -22%
CCOc1ccc(CCNC(=O)C2CCC(=O)N2CCc2ccccc2)cc1OCC (stereo unspecified) | ? | nt | 13µM* | -1%
Cc1ccc(C(C)C)c(OCC(=O)Nc2ccccc2N2CCN(C)CC2)c1 | ? | 6.6µM* | 24% | -12%
C/C(CC(=O)Nc1cc(Cl)ccc1Cl)=N\NC(N)=S | ? | ? | ? | 64%
O=C(Nc1ccccc1N1CCN(C(=O)c2ccc(Cl)cc2)CC1)c1cccc(F)c1 | -26% | ? | 14% | -10%
Cc1ccc2c(C)c3ccc4ccccc4c3c[n+]2c1 | 13µM* | nt | nt | 8%
CCOC1=C2[C@H](c3ccccc3F)N(S(=O)(=O)c3ccc(C)cc3)C[C@H]2n2c(=O)n(-c3ccccc3)c(=O)n2C1 | nt | nt | nt | -5%
COCCN(CCOC)Cc1cc(=O)oc2cc(C)ccc12 | nt | nt | nt | 0%
